# Rab9 promoter act: activates the Rab9 promoter. Potency, µM (series often up to 9.22 µM), without a hit: top-dose activation, negative = inhibition, most hits filed as activators. Huh7 Rab9 promoter-luciferase reporter, luminescence, 24 h. AID 485297. 320,000 tested, 2.8% active; also: % of control where 0% means no effect; nearly all actives have a fitted effect of over 60% in size
#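 Cells were plated at 1500 per well in reduced-serum medium with 10% FBS and left 2 h. Compound in DMSO was then added for 24 h at 37 °C. Reporter signal was read by luminescence after 10 min with luciferase detection reagent.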
# KinaseGlo FLuc: counter-screen: inhibitors of Kinase-Glo firefly luciferase | Kinase-Glo luciferase, ATP luminescence, 8 min | Potency, µM (doses to about 38.3 µM), for the others: at the highest dose activity change, negative = inhibition, actives largely listed as inhibitors | 200,000 tested, 0.28% active | AID 1379; also: % is scaled to controls: 0 for no effect and ±100 for the full control effect; nearly all actives have a fitted effect of over 60% in size
#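 Compounds were added to a substrate mix at pH 7.2 (50 mM imidazole, 10 uM ATP, within the enzyme's linear range), followed by Kinase-Glo detection reagent; luminescence was measured after 8 minutes at ambient temperature.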
# FLuc modulator: firefly luciferase modulation, counter-screen for miR-21 project | AID 588342 | 360,000 tested, 6.9% active | purified FLuc, Km substrates, luminescence inhibition | Potency, µM (doses to about 57.5 µM), inactives show top-dose activity change, negative = inhibition, usual class: inhibitors | P08659;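 also: plate controls were vehicle for no effect and reference inhibitor for full effect; nearly all actives have a fitted effect of over 55% in size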
# Target sequence (P08659 whole entry, looked up): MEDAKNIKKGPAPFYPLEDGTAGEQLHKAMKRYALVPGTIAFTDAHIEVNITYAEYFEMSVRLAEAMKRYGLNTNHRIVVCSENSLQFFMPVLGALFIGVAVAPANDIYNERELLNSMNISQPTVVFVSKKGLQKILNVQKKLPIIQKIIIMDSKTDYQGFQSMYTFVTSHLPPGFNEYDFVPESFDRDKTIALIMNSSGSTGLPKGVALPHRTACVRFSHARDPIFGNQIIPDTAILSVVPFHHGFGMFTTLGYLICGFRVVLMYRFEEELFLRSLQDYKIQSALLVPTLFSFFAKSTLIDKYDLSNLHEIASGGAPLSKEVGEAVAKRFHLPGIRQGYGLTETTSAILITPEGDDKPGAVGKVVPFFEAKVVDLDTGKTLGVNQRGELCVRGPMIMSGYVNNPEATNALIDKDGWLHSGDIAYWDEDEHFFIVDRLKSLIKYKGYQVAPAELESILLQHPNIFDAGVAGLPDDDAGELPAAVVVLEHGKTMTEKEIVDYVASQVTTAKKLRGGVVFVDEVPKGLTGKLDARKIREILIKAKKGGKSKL
#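 Biochemical qHTS of compounds, final roughly 60 µM downward over six points, against 10 nM purified firefly luciferase using Km concentrations of substrates (10 uM D-luciferin, 10 uM ATP) in Tris acetate pH 7.5 buffer; luminescence output.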
# SMN2 splice enh: SMN2 splice variant enhancement; HEK293 SMN2-luciferase splicing reporter, luminescence, 30-36 h; Potency, µM (top dose mostly 46.1 µM), inactives show top-dose activity change, positive = activation, actives largely listed as activators; 210,000 tested, 2.8% active; also: % of control where 0% means no effect; nearly all actives have a fitted effect of over 55% in size
#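 qHTS luciferase splicing reporter: luminescence rises when SMN2 exon 7 is included in transfected HEK293 cells. Compound exposure lasted 30-36 h at 37C, with 4.5 mM final sodium butyrate as control, followed by a ONE-Glo read.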
# NPC1 prom act: activators of NPC1 promoter; Potency, µM (series often up to 9.22 µM), without a hit: at the highest dose activation, actives largely listed as activators; 320,000 tested, 2.4% active; AID 485313; Huh7 NPC1 promoter luciferase reporter, 24 h; also: % of control where 0% means no effect; nearly all actives have a fitted effect of over 60% in size
#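 Luminescence from an NPC1 promoter-driven luciferase reporter in stably transfected Huh7 cells was measured after 24 h compound treatment at 37 °C, followed by 10 min ambient incubation with luciferase detection reagent.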
# ELG1 genotox: induces genotoxicity in HEK293T cells with luciferase-tagged ELG1. AID 504466. HEK293T ELG1-luciferase reporter, luminescence, 16 h. 330,000 tested, 1.3% active. Potency, µM (titrated, usually from 46 µM), without a hit: at the highest dose activity change, positive = activation, hits mostly activators; also: % of control where 0% means no effect; nearly all actives have a fitted effect of over 60% in size
#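 Step 1: seed 2,000 HEK293T ELG1-luciferase cells per well. Step 2: add compound or DMSO, incubate 16 hr at 37 °C. Step 3: ONE-Glo, 30 min at room temperature, read luminescence.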
# Active calls of the source: *; ? = inconclusive; / = no result given; [ ] = remark or other dose. The list is not random: actives were taken first. Their share in the collection is about 7.3%. Calls follow the shape of the dose curve; as a rule, active = well fitted curve in the direction sought with a large enough effect; inconclusive = small, poorly fitted or top-dose-only effect, or another doubt; inactive = no such curve, though single readings can be large; an effect the other way counts as inactive or inconclusive. Potency is read from the fitted curve at half-maximal effect.
SMILES,Rab9 promoter act,KinaseGlo FLuc,FLuc modulator,SMN2 splice enh,NPC1 prom act,ELG1 genotox
CC(C)(CC(=O)O)Cc1nc(-c2ccc(Cl)cc2)no1,3.2%,-2.8%,26.9µM*,6.5%,16.4%,?
Cc1ccccc1CCN(C(=O)CN1C(=O)c2ccccc2S1(=O)=O)C(C(=O)NCC1CCCO1)c1ccncc1 (stereo not drawn),1.7%,3.7%,3.7%,-8.4%,1.2%,0.6%
COc1ccccc1C(=O)Nc1ccc(NC(=O)C2CCCCC2)nc1,7.2%,/,?,/,-2.7%,-0.4%
COCC1CCCN(C(=O)c2ccc3oc(CCCc4ccccc4)nc3c2)C1 (stereo not drawn),11.4%,/,?,/,3.7%,1.2%
O=C(Nc1nnc(Cc2ccccc2)s1)c1ccco1,?,14.7%,16.9µM*,?,?,16.4µM*
O=C(Nc1ccc(Oc2ccsc2C(=O)O)cc1)c1ccccc1,-8.0%,/,23.9µM*,/,-1.1%,-0.2%
O=C(CCn1c(=O)c2cccn2c2cccnc21)NCc1cccc(Br)c1,/,/,-1.0%,/,/,/
CCN=C1S/C(=C\c2sccc2C)C(=O)N1CC,?,-0.9%,12µM*,24.4%,?,?
C=CCN(C(=O)Cc1cccs1)c1nc(-c2ccc(S(C)(=O)=O)cc2)cs1,?,/,16.9µM*,/,?,-0.3%
Cc1onc(-c2ccccc2)c1C(=O)NC(=S)NNC(=O)c1ccncc1,-4.6%,2.1%,-0.4%,6.0%,0.1%,-1.2%
CN(C)c1ccc(C(=S)NCc2ccco2)cc1,0.447µM*,-1.9%,13.5µM*,-15.2%,?,0.461µM*
C(=N\Nc1nc(-c2ccccn2)nc2ccccc12)/c1ccccc1,-29.8%,/,10.7µM*,/,-9.3%,-10.8%
CNC(=O)c1c(NC(=O)C2=COCCO2)sc2c1CCC(C)C2 (stereo not drawn),20.3%,/,2.69µM*,/,-1.3%,13.8%
COc1cccc(-c2nnc(NC(=O)c3cccs3)s2)c1,?,-5.4%,2.39µM*,17.8µM*,?,?
O=C(Nc1cccc(C(F)(F)F)c1)Nc1ccc2snnc2c1,/,/,-7.4%,-27.3%,/,/
CCOCC(=O)Nc1nnc(C2CCCCC2)s1,?,2.6%,?,12.6µM*,?,?
CCn1c(SCC(=O)O)nnc1-c1cc2c(C)nn(-c3ccccc3)c2s1,0.2%,-0.9%,9.53µM*,-5.7%,1.8%,1.3%
Cc1cccc(NC(=O)c2cccc(NC3=NC4CS(=O)(=O)CC4S3)c2)c1 (stereo not drawn),2.0%,/,-6.3%,/,-3.8%,-2.8%
CC(=O)c1cc2c(cc1NC(=O)c1cnn(-c3ccc(C)cc3)c1-n1cccc1)OCO2,/,/,-5.1%,/,/,/
Cc1ccc2nc(NC(=O)COc3ccc(F)cc3)sc2c1,/,/,1.8%,/,/,/
COc1ccc(Nc2nc(-c3cccc(OC)c3O)nc3ccccc23)cc1,12.8%,/,3.79µM*,/,?,-4.7%
CC1CCCCN1C(=O)c1cc(-c2ccc(Cl)c(Cl)c2)on1 (stereo not drawn),2.51µM*,-1.7%,12µM*,?,3.98µM*,?
Cc1ccc(NC(=O)c2cc(CN3CCOCC3)on2)cc1Cl,/,/,-15.3%,/,/,/
O=C(NCC1CCCN(C(=O)c2cccnc2)C1)c1ccc(-c2ccccc2)cc1 (stereo not drawn),-2.8%,-0.2%,?,/,-0.7%,-3.0%
Cc1ccc(-c2nc(C#N)c(NCc3ccco3)o2)cc1,?,-0.9%,4.78µM*,?,?,5.8µM*
SMILES,Rab9 promoter act,KinaseGlo FLuc,FLuc modulator,SMN2 splice enh,NPC1 prom act,ELG1 genotox
Cn1c(N)c(C(=O)/C=C/c2ccccc2)c(=O)[nH]c1=O,?,/,16.9µM*,/,?,?
O=C(O)c1ccc(N/N=C/C(Br)=C/c2ccccc2)cc1,0.316µM*,/,0.477µM*,/,0.355µM*,?
Cc1cc(C(=O)COC(=O)c2ccc[nH]c2=O)c(C)n1-c1ccc(F)cc1,0.355µM*,-2.0%,3.38µM*,5.01µM*,0.562µM*,?
N/C(=N\OC(=O)CCCOc1ccccc1)c1cccc(Br)c1,-0.4%,-2.9%,?,9.9%,-2.0%,-0.6%
Cn1cccc1CC(=O)N/N=C/c1ccc(C(C)(C)C)cc1,?,/,16.9µM*,/,27.5%,14.6%
Cc1sc(NC(=O)Nc2ccccc2)c(C(N)=O)c1C,2µM*,-2.8%,7.57µM*,/,?,8.7%
COc1cc(C2C(=O)N(C3CCCCCC3)CC(=O)N2Cc2ccccc2)ccc1OC(C)C (stereo not drawn),/,/,-16.4%,/,/,/
O=C(NNC(=O)c1cc(-c2ccc(Cl)c(Cl)c2)nc2ccccc12)Nc1ccccc1,2.4%,-3.0%,6.75µM*,-8.1%,-0.8%,-11.9%
C/C(=N/NC(=O)c1ccoc1C)c1ccc(NC(=O)C2CCCC2)cc1,27.1%,-10.4%,?,?,23.5%,?
O=CN1CCN(C[C@H](O)CN2CCCCC2)CC1,/,0.3%[7.66 µM],/,0.0%[9.22 µM],/,/
Cc1ccc(-c2cn3c(n2)sc2cc(C(=O)NCCCc4ccccc4)ccc23)c(C)c1,/,/,-0.7%,/,/,/
O=C(Nc1ccccc1N1CCCC1)c1cccc(-c2cc3ccccc3oc2=O)c1,17.7%,-2.3%,?,0.5%,17.1%,-5.5%
COc1ccccc1CNC(=O)Cn1c(=O)nc(-c2ccccc2F)c2cc(Cl)ccc21,/,/,-5.0%,/,/,/
CCOC(=O)c1cc(-c2ccc(OC)cc2)n(CCC(=O)Nc2cccc(C(C)=O)c2)c1C,/,/,-9.4%,/,/,/
Cc1cccn2c(=O)cc(CSc3nnc(NC(=O)COc4ccccc4)s3)nc12,0.1%,/,?,/,5.4%,/
Cc1cnc(C(=O)OCC(=O)N2CCc3ccccc3C2)cn1,0.2%,-1.5%,0.1%,-9.3%,0.6%,0.4%
O=C(Nc1ccc2nccnc2c1)Nc1ccccc1Cl,?,/,?,/,?,-1.9%
CC(C)Oc1ccc(C(=O)/C=C2/C(=O)Nc3ccccc32)cc1,6.1%,/,5.36µM*,/,0.8%,?
CCOc1ccc(N=C2NC(=O)S/C2=C\c2ccc(N(C)C)cc2)cc1,?,-2.7%,12µM*,11.2µM*,4.47µM*,?
O=C(Nc1ccc(Cl)c(Cl)c1)c1ccc(Cn2cc(Cl)cn2)cc1,28.4%,-0.7%,19µM*,-87.0%,21.2%,6.5%
CC(C)(C)n1cnc2cc(NCc3ccc(Br)cc3)ccc21,2µM*,/,6.75µM*,/,3.55µM*,?
CCCc1ccc(C(=O)NNc2cccc(C)c2)cc1,20.3%,/,21.3µM*,/,29.2%,?
CSc1ccc(-c2ccco2)nn1,3.16µM*,-24.2%,?,/,?,?
Cc1cc(NC(=O)c2ccc3c(c2)OCO3)no1,1.58µM*,-12.5%,10.7µM*,11.2µM*,2.51µM*,?
O=C(O)c1ccc(C(=O)O)c(C(=O)O)c1.[NH-][C@@H]1CCCC[C@@H]1[NH-].[Pt],/,-3.4%[7.66 µM],/,-0.8%[9.22 µM],/,/
